From PubChem
A selection: hits, their analogues and other compounds. The true share with any hit is near 3.7%.
A549 viability: Nrf2 qHTS screen for inhibitors: counterscreen for cytotoxicity. A549 ARE-Fluc cells, CellTiter-Fluor viability, 18-24 h. AID 504648, 2011. Potency, µM (top dose mostly 46 µM), for inactives: at the top dose activity change, negative = cytotoxicity, usual class: inhibitors. 390,000 tested, 0.16% active; also: potency is read from the fitted curve at half-maximal effect; % is scaled to controls: 0 for no effect and ±100 for the full control effect
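A549 ARE_Fluc cells in 5% FBS OPTI-MEM were exposed to compounds in concentration-response for 18-24 h at 37 deg C. Viability was read by CellTiter-Fluor fluorescence (Ex 405/Em 525) after 30 min, before the luciferase read.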
Nrf2 inh: Nrf2 qHTS screen for inhibitors. A549 ARE-Fluc reporter, luciferase luminescence, 18-24 h. 360,000 tested, 2.1% active. AID 504444, 2011. Potency, µM (titrated, usually from 46 µM), without a hit: at the top dose activity change, negative = inhibition, usual class: inhibitors; also: potency is read from the fitted curve at half-maximal effect; % is scaled to controls: 0 for no effect and ±100 for the full control effect; nearly all actives have a fitted effect of over 60% in size
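A549 ARE_Fluc cells, 5000/well, 5% FBS OPTI-MEM; compounds in dose-response, 18-24 h at 37 °C/5% CO2; CellTiter-Fluor viability read (Ex 405/Em 525), then BugLite luciferase luminescence = Nrf2 activity.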
miR-21 reporter: qHTS Assay for Modulators of miRNAs and/orActivators of miR-21; Potency, µM (titrated, usually from 38.3 µM), for the others: at the top dose activity change, positive = activation, hits mostly activators; HeLa miR-21 FLuc reporter, luciferase, 48 h; 340,000 tested, under 10 active; AID 2288, 2010;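 also: % of control where 0% means no effect; miR-21 action dims this reporter so a rising signal means less miR-21 action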
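HeLa miR-21-FLuc reporter line, endogenous miR-21; 2000 cells/well in DMEM/10% FBS; compound titration up to ~40uM final, 48 h, 37 degree Celsius; luciferase detection reagent, 15 min lysis, CCD luminescence.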
ClpP mod: qHTS Assay for Activators of ClpP; purified B. subtilis ClpP, FRET peptide cleavage, 20 min; 340,000 tested, 1.9% active; ATP-dependent Clp protease proteolytic subunit (Bacillus subtilis (strain 168)), P80244; Potency, µM (highest dose often 57.5 µM), without a hit: at the top dose activity change, negative = active; active = well fitted falling curve with a large enough effect; inconclusive = small, poorly fitted or top-dose-only effect; inactive = no such curve, though single readings can be large or run the other way; also: potency is read from the fitted curve at half-maximal effect; the source files actives as falling curves though it sought activators and does not explain the sign; nearly all actives have a fitted effect of over 65% in size
Target sequence (P80244 whole entry, looked up): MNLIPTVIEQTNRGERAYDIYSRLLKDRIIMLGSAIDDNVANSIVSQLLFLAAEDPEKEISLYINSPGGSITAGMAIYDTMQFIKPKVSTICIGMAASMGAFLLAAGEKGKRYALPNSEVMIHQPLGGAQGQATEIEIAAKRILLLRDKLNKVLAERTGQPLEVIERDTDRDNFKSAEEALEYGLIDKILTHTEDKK
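Buffer: 100 mM Tris/HCl pH8, 100 mM KCl, 0.05% low protease BSA, 2.5% glycerol, 0.01% Tween-20. ClpP 10 microg/mL final; 20 min RT; delta FRET normalized to ADEP and DMSO controls.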
TCR activator: Activators of T cell receptors: qHTS campaign; primary human leukocytes, anti-CD3, IL-2 HTRF, 48 h; 330,000 tested, under 10 active; Potency, µM (top dose mostly 9.22 µM), for the others: at the highest dose activation of IL-2 secretion, actives largely listed as activators; also: % of control where 0% means no effect
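48 hr co-incubation of compounds, a-CD3 beads and primary human leukocytes; IL-2 quantified homogeneously by HTRF with anti-IL-2 K and d2 conjugates.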
Nrf2 activator: qHTS of Nrf2 Activators | AREc32 ARE-luciferase reporter (MCF7-derived line), luminescence, 24 h | 410,000 tested, 0.31% active | Potency, µM (top dose mostly 46.1 µM), inactives show at the highest dose activation, most hits filed as activators; also: potency is read from the fitted curve at half-maximal effect; % of control where 0% means no effect; nearly all actives have a fitted effect of over 65% in size
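ARE-driven firefly luciferase activity in AREc32 cells measured after a 24 hr compound exposure at 37 deg C, using Steady-Glo reagent and a 30 min room-temperature hold.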
* = called active by the depositor; ? = inconclusive; . = no result given; [ ] = dose if it differs, or a comment. Unless noted, calls follow the shape of the dose curve; as a rule, active = well fitted curve in the direction sought with a large enough effect; inconclusive = small, poorly fitted or top-dose-only effect, or another doubt; inactive = no such curve, though single readings can be large; an effect the other way counts as inactive or inconclusive.

SMILES	A549 viability	Nrf2 inh	miR-21 reporter	ClpP mod	TCR activator	Nrf2 activator
Cc1cc(I)ccc1Nc1nc(NCCN2CCOCC2)nc(N2CCOCC2)n1	.	.	.	0%	.	.
CCOC(=O)Cn1c(=O)n(CC2CCCO2)c2nc(-c3ccccc3OC)nc(C(N)=O)c21 (centres undefined)	6%	.	2%	-2%	.	0%
CCCN(CC(=O)Nc1ccccc1OC)CC(=O)c1c(N)n(Cc2ccccc2)c(=O)n(C)c1=O	-19%	13µM*	.	-1%	3%	0%
CC(=O)c1c(O)cc(=O)n(-c2ccccc2)c1-c1ccc(C)cc1	-14%	.	0%	-2%	0%	0%
Cc1nc2ccccc2n1CCOc1ccc(F)cc1	6%	21µM*	-8%	-2%	.	3%
COc1ccc(CC(=O)NCc2nn(-c3ccccc3)nc2C)cc1OC	12%	-7%	0%	-5%	10%	-1%
COC(=O)c1ccccc1NC(=O)NCC1CCCO1 (centres undefined)	2%	8%	-4%	25µM*	1%	0%
CCOC(=O)C1CCN(C(=O)c2cc3cc4cc(OC)ccc4nc3o2)CC1	0%	?	-34%	18µM*	6%	0%
CCN(CC)C1CCN(Cc2c(C(=O)N3CCCCCCC3)nc3ccc(Cl)cn23)C1 (centres undefined)	-8%	11%	-3%	-7%	-2%	0%
CC(C)(C)c1ccc(NC(=O)CSc2nnc(-c3n[nH]c4ccccc34)o2)cc1	-2%	-10%	-55%	32µM*	-1%[46.1 µM]	7%
Cc1sc(NC(=O)c2ccccc2F)c(CN2CCCCC2)c1C	-3%	?	-50%	8%	-6%[46.1 µM]	28%
CC(NCC1COc2ccccc2O1)C1COc2ccccc2O1 (centres undefined)	17%	4%	-4%	.	-4%	5%
C[C@@H](CO)[C@H](/C=C/c1ccccc1)CCO[Si](c1ccccc1)(c1ccccc1)C(C)(C)C	-1%	19%	.	.	.	.
CCCc1[nH]c(=O)c(C#N)c2c1COC(C)(C)C2	-9%	2%	-7%	25µM*	1%	0%
CCOC(=O)C1C(=O)C=C(c2ccc(Br)cc2)CC1c1ccco1 (centres undefined)	?	23µM*	3%	-3%	.	0%
COc1ccc(CCNC(=O)CCCCn2c(=O)c3ccccc3n(CC(=O)Nc3ccc(C)cc3C)c2=O)cc1OC	-11%	-6%	0%	-6%	.	0%
O=C(CSc1nc2ccccc2s1)N1N=C(c2cccs2)CC1c1ccc(F)cc1 (centres undefined)	0%	-26%	0%	28µM*	0%[46.1 µM]	3%
C1=Cc2ccccc2/C1=C\c1cccc(/C=C2\C=Cc3ccccc32)c1	.	.	.	0%	.	.
COc1ccc(CCn2c(=O)[nH]c3cc(C(=O)N4CCN(c5ccccc5)CC4)ccc3c2=O)cc1OC	-8%	-24%	?	0%	-3%	0%
O=C(COc1ccccc1)N1c2ccccc2Sc2ccccc21	-5%	?	20%	16µM*	0%[46.1 µM]	2%
CCc1ccc(C2=C(C)C(N3CCC(C(=O)Nc4ccc(F)cc4)CC3)=NS2(=O)=O)cc1	-5%	?	5%	2%	.	0%
C[C@]12C=CC(=O)C=C1CCC1C3CC[C@](O)(C(=O)CO)[C@@]3(C)CC3OC312 (some centres undefined)	-1%	-18%	-10%	-8%	-3%[46.1 µM]	0%
Fc1cccc(Cl)c1C1Nc2cccc3cccc(c23)N1	-9%	-21%	0%	1%	-1%	?
Cc1onc(-c2c(F)cccc2Cl)c1C(=O)NCc1ccc2c(c1)OCO2	5%	-6%	-8%	28µM*	-2%	0%
COc1cc(COc2ccc3c(C)c(Cc4ccccc4)c(=O)oc3c2C)cc(OC)c1OC	-7%	?	14%	16µM*	0%	-1%
SMILES	A549 viability	Nrf2 inh	miR-21 reporter	ClpP mod	TCR activator	Nrf2 activator
COC(=O)c1ccccc1NC(=O)C1CC(c2ccc(F)cc2)=NO1 (centres undefined)	-7%	4.1µM*	-15%	?	1%	2%
CC1(C)Cc2nc3sc4c(N(CCO)CCO)nnnc4c3cc2CO1	2%	?	-42%	4%	4%	2%
COc1cccc2cc(C(=O)Nc3ccc(CC(=O)O)cc3)c(=O)oc12	-12%	1.5µM*	?	1%	.	-4%
O=C(CSc1cccc2cccnc12)OCC(=O)c1ccc(Br)cc1	0%	-3%	2%	29%	-6%	4%
OC1CCN(c2c3c(nc4cc(-c5cccc(F)c5)nn24)CCCC3)CC1	?	23µM*	-33%	-22%	5%	8%
Cc1cc(C(=O)Cn2nnc(-c3ccc(Cl)cc3)n2)c(C)n1CC1CCCO1 (centres undefined)	-9%	13µM*	6%	-2%	.	0%
C(=C\c1ccccc1)/CN1CCN(C(CCc2ccccc2)c2nnnn2C2CCCC2)CC1 (centres undefined)	.	.	.	-1%	.	5%
O=C(CSc1nc2cc(Cl)ccc2s1)NCC1CCCO1 (centres undefined)	-10%	12µM*	.	-3%	14%	3%
O=C(NC(=S)NCCN1CCOCC1)c1ccccc1Br	3%	-3%	-9%	25µM*	-1%[46.1 µM]	0%
N#Cc1ccc(Oc2ccc(-c3cnc4ccccc4n3)cc2)cc1C#N	4%	4%	1%	20µM*	0%[46.1 µM]	2%
CCOc1ccc(OC(=O)c2cccc(S(=O)(=O)N3CCN(C)CC3)c2)cc1	2%	4%	.	32µM*	-2%	0%
CCCC(=O)Nc1cccc(-c2cn3c(C)csc3n2)c1	1%	.	-5%	0%	.	-1%
N=c1c2c(n(Cc3ccc(Cl)cc3)c3c1CCC3)CCC2	-4%	?	?	-1%	-3%	0%
CC(=O)c1ccc(NC(=O)Nc2nnc(N3CCCC(C)C3)s2)cc1 (centres undefined)	0%	25%	-17%	-3%	.	-1%
Nc1c(C(=O)O)ccc2c1C(=O)c1ccccc1C2=O	18µM*	-3%	1%	.	-3%	1%
NC(=O)C1CCN(C(c2ccccc2)c2nnnn2C2CCCC2)CC1 (centres undefined)	-12%	-6%	-1%	-3%	-8%[46.1 µM]	0%
COc1cc(SC#N)ccc1N=Cc1c(C)[nH]n(-c2cccc3ccccc23)c1=O	-7%	9%	-1%	28µM*	2%	8%
O=C(Nc1ccc(S(=O)(=O)N2CCCCC2)cc1)C1CCCO1 (centres undefined)	2%	19%	0%	.	-3%	0%
CCOC(=O)COc1ccc2c(c1)C(=O)CC1(CCCCC1)O2	2%	.	0%	28µM*	5%	0%
Cc1ccccc1N=Nc1ccc(O)c2ncccc12	-17%	-21%	?	-4%	-1%[46.1 µM]	9%
CCNC(=S)N(CCc1c(C)[nH]c2ccc(C)cc12)Cc1cc(OC)c(OC)c(OC)c1	-30%	18µM*	-1%	-4%	0%	2%
